High-throughput results from PubChem.
TbPYK inhibitor: blocks Trypanosoma brucei pyruvate kinase; TbPYK enzyme, Kinase-Glo Plus ATP luminescence, 45 min; Potency, µM (highest dose often 76.8 µM), for inactives: top-dose activity, negative = inhibition, hits mostly inhibitors; actives 0.12% (n = 410,000); active means well fitted curve in the direction sought with a large enough effect; inconclusive means small, poorly fitted or top-dose-only effect, or another doubt; inactive means no such curve, though single readings can be large; an effect the other way counts as inactive or inconclusive; further: potency means the concentration at half of the fitted maximal effect; on the % scale 0 is the no-effect control and ±100 the full control effect; nearly all actives have a fitted effect of over 50% in size
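In this concentration-response screen, enzyme-free wells defined baseline while DMSO plates tracked drift. Each reaction combined TbPYK, substrate, compound and 130 uM ADP for 45 min at room temperature. Kinase-Glo Plus luminescence gave the signal.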
RE007 growth inh: less growth of the S. pombe RE007 Vpr strain; S. pombe RE007 Vpr strain, BacTiter-Glo ATP luminescence, 24 h; actives 0.21% (n = 360,000); Potency, µM (titrated, usually from 92.2 µM), without a hit: at the top dose activity change, negative = less growth, hits mostly inhibitors; AID 651644; active means well fitted falling curve with a large enough effect; inconclusive means small, poorly fitted or top-dose-only effect; inactive means no such curve, though single readings can be large or run the other way; further: potency means the concentration at half of the fitted maximal effect; on the % scale 0 is the no-effect control and ±100 the full control effect; nearly all actives have a fitted effect of over 50% in size
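Fission yeast strain RE007, carrying one chromosomally integrated HIV-1 vpr copy, was seeded at OD 0.01 in PMG+AL medium with 23 nL pinned compound. After 24 h at 30 °C and 99% humidity, viability was read by BacTiter-Glo luminescence.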
NS1 function inh: influenza NS1 inhibition; Potency, µM (doses to about 46.1 µM), without a hit: at the highest dose activity, positive = more growth; actives 0.4% (n = 270,000); AID 2326; further: potency means the concentration at half of the fitted maximal effect; actives are rising curves; nearly all actives have a fitted effect of over 50% in size
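Compounds were scored for reversing the slow growth caused by influenza A NS1 in S. cerevisiae, measured by optical density at 600 nm. Assay medium contained 2% galactose at pH 6.0; NS1-free yeast of the same strain were the positive control.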
Sm TGR inh: S. mansoni TGR enzyme inhibition; Q962Y6; purified TGR, DTNB reduction, TNB absorbance 405 nm; Potency, µM (doses to about 114 µM), for the others: top-dose activity change, negative = inhibition, most hits filed as inhibitors; actives 3% (n = 360,000); AID 485364; active means well fitted curve in the direction sought with a large enough effect; inconclusive means small, poorly fitted or top-dose-only effect, or another doubt; inactive means no such curve, though single readings can be large; an effect the other way counts as inactive or inconclusive; further: potency means the concentration at half of the fitted maximal effect; on the % scale 0 is the no-effect control and ±100 the full control effect; nearly all actives have a fitted effect of over 60% in size
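Kinetic colorimetric format: TGR-catalysed, NADPH-driven DTNB reduction monitored via TNB absorbance. Enzyme dispensed at 20 nM; compound exposure 15 min at room temperature before reaction start.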
LmPK inh: LmPK (Leishmania mexicana) enzyme inhibition. Q27686. purified LmPK, Kinase-Glo ATP luminescence, 1 h. AID 1721. actives 0.37% (n = 290,000). Potency, µM (titrated, usually from 57.5 µM), without a hit: top-dose activity change, negative = inhibition, most hits filed as inhibitors; active means well fitted curve in the direction sought with a large enough effect; inconclusive means small, poorly fitted or top-dose-only effect, or another doubt; inactive means no such curve, though single readings can be large; an effect the other way counts as inactive or inconclusive; further: potency means the concentration at half of the fitted maximal effect; on the % scale 0 is the no-effect control and ±100 the full control effect
Target sequence (Q27686 whole entry, looked up): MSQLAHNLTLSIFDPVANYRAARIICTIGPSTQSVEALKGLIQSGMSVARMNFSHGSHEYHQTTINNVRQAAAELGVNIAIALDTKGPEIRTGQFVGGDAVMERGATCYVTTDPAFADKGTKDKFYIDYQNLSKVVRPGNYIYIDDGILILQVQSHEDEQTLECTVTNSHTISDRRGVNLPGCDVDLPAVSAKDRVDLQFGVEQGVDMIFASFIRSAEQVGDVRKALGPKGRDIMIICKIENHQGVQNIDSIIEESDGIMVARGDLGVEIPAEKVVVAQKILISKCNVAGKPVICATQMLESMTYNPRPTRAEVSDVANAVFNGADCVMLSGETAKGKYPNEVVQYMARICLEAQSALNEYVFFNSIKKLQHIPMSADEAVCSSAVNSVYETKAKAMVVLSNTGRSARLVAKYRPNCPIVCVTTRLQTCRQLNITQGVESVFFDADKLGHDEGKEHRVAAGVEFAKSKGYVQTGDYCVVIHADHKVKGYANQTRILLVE
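Kinase-Glo luminescence read after 1 h RT reaction of 0.1 nM LmPK with 0.5 mM PEP and 0.1 mM ADP. Activity scaled between uninhibited and enzyme-free controls.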
SARS PLpro yeast: inhibitors of SARS-CoV papain-like protease in yeast. S. cerevisiae expressing SARS-CoV PLpro, growth rescue. Potency, µM (top dose mostly 32.9 µM), without a hit: at the highest dose activity, positive = growth rescue, most hits filed as activators. actives 0.19% (n = 330,000); further: potency means the concentration at half of the fitted maximal effect; 0% is about no effect; nearly all actives have a fitted effect of over 55% in size
Flu NS1 inh: validation of influenza NS1 protein function inhibitors; AID 492980; 1,400 tested, under 10 active; influenza NS1 function cell assay, 15-point titration; shares compounds with NS1 function inh; activity change, negative = inhibition, % at 32.9 µM; further: 0% is about no effect
PR8 titer: influenza virus titer reduction, NS1 project; AID 504647; virus titer (log TCID50), log10 TCID50 at 5 µM; MDCK infected influenza A/PR/8/34, virus titer TCID50; hits give low values; actives 30% (n = 95); shares compounds with NS1 function inh; call rule not given here
An asterisk follows results filed as active. Hits are enriched below; roughly 3.3% of the tested compounds scored in any of these assays. Unless noted, the call rests on the fitted dose curve.

`O=C(Nc1nccs1)C1CC=CCC1` (configuration not stated) gave TbPYK inhibitor 4%, RE007 growth inh -20%, NS1 function inh 15%, Sm TGR inh -15%, LmPK inh -6% and SARS PLpro yeast 3%.
C/C(CC(=O)N(C(C)C)C(C)C)=N\NC(=O)COc1ccc(Br)cc1Br was read as TbPYK inhibitor 3%, RE007 growth inh 0%, NS1 function inh 11µM*, Sm TGR inh 1%, LmPK inh 2%, SARS PLpro yeast -2% and Flu NS1 inh inconclusive.
CC(=O)O[C@@]12CO[C@@H]1C[C@H](O)[C@@]1(C)C(=O)[C@H](O)C3=C(C)[C@@H](OC(=O)C(O)[C@@H](NC(=O)OC(C)(C)C)c4ccccc4)C[C@@](O)([C@@H](OC(=O)c4ccccc4)[C@H]21)C3(C)C (some centres not stated) was read as TbPYK inhibitor 4%.
For CCN1CCN(Cc2c(O)ccc3c2O/C(=C\c2ccc(C)cc2)C3=O)CC1 the results were TbPYK inhibitor -2%, RE007 growth inh 2%, Sm TGR inh inconclusive, LmPK inh 2% and SARS PLpro yeast 0%.
Screening CCCOc1ccccc1-c1nc(SCC(=O)c2ccccc2)n[nH]1 returned TbPYK inhibitor -5% and Sm TGR inh -10%.
Screening Cc1cc(C)nc(NN=CC2=C(N3CCOCC3)/C(=C/c3ccc(Cl)cc3)CC2)n1 returned TbPYK inhibitor 3% and RE007 growth inh -4%.
Screening CCc1ccccc1NC(=S)/N=C(\N)Nc1nc(C)c2cc(C)ccc2n1 returned TbPYK inhibitor 2%, RE007 growth inh 8%, NS1 function inh inconclusive, Sm TGR inh -2%, LmPK inh 2%, SARS PLpro yeast 16% and Flu NS1 inh -29.
CCN(CC)C(=O)CSc1nnc(-c2ccccc2)n1N was read as TbPYK inhibitor 0%, RE007 growth inh 11%, NS1 function inh 6.3µM*, Sm TGR inh -35%, LmPK inh -5%, SARS PLpro yeast 6% and Flu NS1 inh 10.
`COc1ccc(OC)c(-c2csc(N(Cc3ccco3)C(=O)c3cccs3)n2)c1` gave TbPYK inhibitor 5%, RE007 growth inh -14%, NS1 function inh -9%, Sm TGR inh -22%, LmPK inh -3% and SARS PLpro yeast 8%.
`Cc1ccc(-c2csc(N3CCC(NS(=O)(=O)c4ccc5c(c4)OCCO5)CC3)n2)cc1` gave TbPYK inhibitor -7%, RE007 growth inh -11%, NS1 function inh inconclusive, Sm TGR inh 10%, LmPK inh 4%, SARS PLpro yeast -5%, Flu NS1 inh -1 and PR8 titer 7.7.
For COc1cc(Br)c(CNCCc2ccc3c(c2)OCO3)cc1OC the results were TbPYK inhibitor 4%, RE007 growth inh 2%, NS1 function inh 18%, Sm TGR inh -31%, LmPK inh -1% and SARS PLpro yeast -4%.
Screening Cc1cc(NC(=O)CCC(=O)N(CC(=O)NC2CCCC2)c2cccc(F)c2)no1 returned TbPYK inhibitor 3%, RE007 growth inh 1%, NS1 function inh inconclusive, Sm TGR inh 13%, LmPK inh 0%, SARS PLpro yeast 3% and Flu NS1 inh -7.
Screening O=C(CSc1nc2ccccc2c(=O)[nH]1)N1CCN(S(=O)(=O)c2ccccc2)CC1 returned TbPYK inhibitor -3%, RE007 growth inh -6%, NS1 function inh 7%, Sm TGR inh 22%, LmPK inh -2% and SARS PLpro yeast 4%.
Cc1nc2c(ccc3nc(NC(=O)c4ccc5c(c4)OCCO5)sc32)s1 was read as TbPYK inhibitor -18%, RE007 growth inh -8%, NS1 function inh inconclusive, Sm TGR inh -30%, LmPK inh -5%, SARS PLpro yeast -8% and Flu NS1 inh -30.
For Cc1sc2ncnc(SCC(=O)N3c4ccccc4Sc4ccc(Cl)cc43)c2c1C the results were TbPYK inhibitor -9%, RE007 growth inh 7%, NS1 function inh 11%, Sm TGR inh -29%, LmPK inh 3% and SARS PLpro yeast 1%.
COc1cc(NC(=O)COC(=O)c2cc(S(=O)(=O)N3CCCCC3)ccc2Cl)c(C)cc1[N+](=O)[O-] was read as TbPYK inhibitor 4%, RE007 growth inh 10%, NS1 function inh 14µM*, Sm TGR inh -8%, LmPK inh 1%, SARS PLpro yeast 2%, Flu NS1 inh 10 and PR8 titer 8.3.
Screening Cc1ccc(F)c([C@H]2[C@H]3C=CC[C@@H](C)[C@@H]3C(=O)N2Cc2ccccc2)c1 returned TbPYK inhibitor -1%, RE007 growth inh -7%, NS1 function inh inconclusive, Sm TGR inh inconclusive, LmPK inh 5%, SARS PLpro yeast -16%, Flu NS1 inh inconclusive and PR8 titer 9.
`N#CC(C#N)=Cc1cccn1-c1ccc(S(N)(=O)=O)cc1` gave TbPYK inhibitor 3%, RE007 growth inh 0%, NS1 function inh inconclusive, Sm TGR inh 6%, LmPK inh -6%, SARS PLpro yeast 0% and Flu NS1 inh -9.
Screening Cc1[nH]n(-c2cccc3ccccc23)c(=O)c1/C=N/c1sc2c(c1C#N)CCC2 returned TbPYK inhibitor -6%, RE007 growth inh -12%, NS1 function inh 2.2µM*, Sm TGR inh 0%, LmPK inh 9%, SARS PLpro yeast 7%, Flu NS1 inh -9 and PR8 titer 8.5.
`CCc1ccc(NS(=O)(=O)c2ccc(-c3cc(C)no3)cc2)cc1` gave TbPYK inhibitor -8% and Sm TGR inh -1%.
Screening Cc1ccc(C(C)C)c(OCc2ccc(C(=O)N/N=C/c3ccc(O)c(O)c3)cc2)c1 returned TbPYK inhibitor 2%, RE007 growth inh 1%, NS1 function inh 13µM*, Sm TGR inh 2%, LmPK inh -5%, SARS PLpro yeast -3% and Flu NS1 inh 14.
For O=C(c1ccco1)N(Cc1cccc(F)c1)C1CCS(=O)(=O)C1 (configuration not stated) the results were TbPYK inhibitor 19%, RE007 growth inh 15%, NS1 function inh -3%, Sm TGR inh -11%, LmPK inh -2% and SARS PLpro yeast 12%.
`Cc1oc(-c2ccc(Cl)cc2)nc1CS(=O)CC(=O)NCCN1CCCC1` (configuration not stated) gave TbPYK inhibitor 7%, RE007 growth inh 7%, NS1 function inh 6%, Sm TGR inh 2%, LmPK inh 0% and SARS PLpro yeast 9%.
Screening CC1Cc2cc(S(=O)(=O)NCc3ccc(N(C)C)cc3)ccc2N1C(=O)C1CCC1 (configuration not stated) returned TbPYK inhibitor -1% and Sm TGR inh -9%.
COc1ccc(CCNC(=O)c2ccccc2NS(=O)(=O)c2cc(C(=O)O)ccc2OC)cc1 was read as TbPYK inhibitor -4%, RE007 growth inh -8%, NS1 function inh inconclusive, Sm TGR inh -1%, LmPK inh 2%, SARS PLpro yeast 1% and Flu NS1 inh 2.
